# Results: PMC5540273 (PLoS ONE, 2017)
# System: T1, MLK1
# T1 construct: gene MAP3K9
# Conditions: concentration: 1 μM, replicates: in singlicate; n = 1
# 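Note: KINOMEscan kinase panel screen.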
row,SMILES,%Inh
1,CCn1c(-c2cccnc2O)nc2cnccc21 [SB-736715],0%
2,Cl.Oc1ccc(-c2nc(-c3ccccc3)[nH]c2-c2ccncc2)cc1 [SB-428218],0%
3,CC(=O)Nc1nc2cnc(Nc3cc(NC(=O)c4cccc(CCC#N)c4)ccc3C)nc2s1,2%
4,O=S(=O)(c1ccc(-c2ccnc3[nH]ccc23)cc1)N1CCCC1 [GSK846226],0%
5,CN1C(=O)C(Nc2ccc(Cl)c(C(=O)O)c2)=C(c2ccc(Cl)cc2)C1=O [SB-404290],0%
6,Fc1cc(Cl)ccc1Nc1ccnc2cc(I)ccc12 [GW551191],0%
7,O=c1cc(N2CCOCC2)nc2n(Cc3cccc(Cl)c3Cl)ccn12 [GSK2286295],0%
8,Cn1ccc2ncnc(Oc3ccc(NC(=O)Nc4ccccc4)cc3)c21,0%
9,COc1cc(Nc2nccc(N3CCC(NC(=O)Nc4cc(C)ccc4C)C3)n2)cc(OC)c1OC (stereo not drawn) [GSK1379762],25%
10,CC(C)(C)c1ccc(C(=O)Nc2cn3cc(Cl)ccc3n2)cc1,0%
11,COc1ccccc1CNC(=O)c1cc(C(=O)c2ccccc2C)c[nH]1 [GSK364507],0%
12,O=C(O)COc1ncnc2cc(-c3ccc4[nH]ncc4c3)sc12,10%
13,CS(=O)(=O)c1ccc(-c2nc3n(c2-c2ccncc2)CCC3)cc1 [SKF-105942],0%
14,Cc1c(Cn2ccn3c(=O)cc(N4CCOCC4)nc23)cccc1C(F)(F)F [GSK2289044],0%
15,O=C(Nc1n[nH]c2cc(-c3cccc(F)c3F)ccc12)C1CC1 [SB-733894],0%
16,Cc1csc(-c2nc(Nc3ccncc3)c3ccccc3n2)n1 [GW869640],8%
17,Cl.NC(=O)c1cccc(Nc2nccc(Nc3ccc(Oc4cccc(Cl)c4)c(Cl)c3)n2)c1 [GW659008],0%
18,O=C1NC(=O)C(N2CCc3ccccc32)=C1c1ccccc1Cl [SB-373598],14%

row,SMILES,%Inh
1,COC(=O)c1c(-c2ccccc2)c2cc(C(=O)O)ccc2c(=O)n1Cc1ccccc1,41%
2,Cc1cc(-c2ccc3c(c2)CC[C@@H](N[C@@H](C)c2ccccc2)C3)cnc1N.Cl [GW412617],0%
3,Nc1ncnc2[nH]c(-c3ccccc3)nc12 [AH5015],11%
4,O=C(Nc1n[nH]c2nc(-c3nccs3)c(Br)cc12)C1CC1 [SB-742251],0%
5,Cc1ccccc1-n1cnc2c(N)ncnc21 [SKF-97510],0%
6,Clc1cc(Cl)cc(Nc2ccnc(Nc3cc(Cl)cc(Cl)c3)n2)c1 [GSK175726],0%
7,Cn1ccc2ncnc(Oc3ccc(Nc4nc5ccccc5[nH]4)cc3)c21,0%
8,CCCc1ccc(S(=O)(=O)NC2CCN(c3ccnc(Nc4ccc(F)cc4)n3)C2)cc1 (stereo not drawn) [GSK1379715],0%
9,COc1cc2nccc(Nc3ccc(NC(=O)c4ccc(C)cc4)c(O)c3)c2cc1OC.Cl [GW440132],0%
10,CCn1c(-c2ccccn2)nc2cnccc21 [SB-736398],12%
11,Cl.O=C(Nc1cccc(-c2nn3ncccc3c2-c2ccnc(Nc3cccnc3)n2)c1)c1c(F)cccc1F [GSK312879],0%
12,Cc1ccc(NC(=O)Nc2cccc(Cl)c2)cc1-c1ccc(C(=O)Nc2ccncc2)cc1 [GSK1398468],0%
13,O=C(Nc1ccc2c(c1)OCO2)NC1CCN(c2ccnc(Nc3ccc(F)cc3)n2)C1 (stereo not drawn) [GSK1379724],0%
14,COc1ccc(Nc2nccc(NCCNC(=O)Nc3ccccc3F)n2)cc1 [GSK1379901],0%
15,COc1ccc(Nc2nccc(-c3cccc(NC(=O)c4cc5cc(F)ccc5[nH]4)c3)n2)cc1 [GSK1229782],5%
16,Cc1cc(N2Cc3ccccc3C2)nc(Nc2ccc(S(=O)(=O)N3CCOCC3)cc2)n1.Cl [GSK1669917],0%
17,COc1ccc(CNC(=O)NC2CCN(c3ccnc(Nc4cc(OC)c(OC)c(OC)c4)n3)C2)cc1 (stereo not drawn) [GSK1379748],0%
18,Cc1ccc(-c2cc(-c3c[nH]nc3-c3ccccn3)ccn2)cc1 [GW684088],0%

# System: MLK2
# Conditions: concentration: 1 μM, replicates: in singlicate; n = 1
row,SMILES,%Inh
1,CCn1c(-c2cccnc2O)nc2cnccc21 [SB-736715],0%
2,Cl.Oc1ccc(-c2nc(-c3ccccc3)[nH]c2-c2ccncc2)cc1 [SB-428218],0%
3,CC(=O)Nc1nc2cnc(Nc3cc(NC(=O)c4cccc(CCC#N)c4)ccc3C)nc2s1,15%
4,O=S(=O)(c1ccc(-c2ccnc3[nH]ccc23)cc1)N1CCCC1 [GSK846226],0%
5,CN1C(=O)C(Nc2ccc(Cl)c(C(=O)O)c2)=C(c2ccc(Cl)cc2)C1=O [SB-404290],0%
6,Fc1cc(Cl)ccc1Nc1ccnc2cc(I)ccc12 [GW551191],0%
7,O=c1cc(N2CCOCC2)nc2n(Cc3cccc(Cl)c3Cl)ccn12 [GSK2286295],0%
8,Cn1ccc2ncnc(Oc3ccc(NC(=O)Nc4ccccc4)cc3)c21,0%
9,COc1cc(Nc2nccc(N3CCC(NC(=O)Nc4cc(C)ccc4C)C3)n2)cc(OC)c1OC (stereo not drawn) [GSK1379762],4%
10,CC(C)(C)c1ccc(C(=O)Nc2cn3cc(Cl)ccc3n2)cc1,8%
11,COc1ccccc1CNC(=O)c1cc(C(=O)c2ccccc2C)c[nH]1 [GSK364507],0%
12,O=C(O)COc1ncnc2cc(-c3ccc4[nH]ncc4c3)sc12,4%
13,CS(=O)(=O)c1ccc(-c2nc3n(c2-c2ccncc2)CCC3)cc1 [SKF-105942],0%
14,Cc1c(Cn2ccn3c(=O)cc(N4CCOCC4)nc23)cccc1C(F)(F)F [GSK2289044],0%
15,O=C(Nc1n[nH]c2cc(-c3cccc(F)c3F)ccc12)C1CC1 [SB-733894],0%
16,Cc1csc(-c2nc(Nc3ccncc3)c3ccccc3n2)n1 [GW869640],60%
17,Cl.NC(=O)c1cccc(Nc2nccc(Nc3ccc(Oc4cccc(Cl)c4)c(Cl)c3)n2)c1 [GW659008],33%
18,O=C1NC(=O)C(N2CCc3ccccc32)=C1c1ccccc1Cl [SB-373598],50%

row,SMILES,%Inh
1,COC(=O)c1c(-c2ccccc2)c2cc(C(=O)O)ccc2c(=O)n1Cc1ccccc1,14%
2,Cc1cc(-c2ccc3c(c2)CC[C@@H](N[C@@H](C)c2ccccc2)C3)cnc1N.Cl [GW412617],15%
3,Nc1ncnc2[nH]c(-c3ccccc3)nc12 [AH5015],5%
4,O=C(Nc1n[nH]c2nc(-c3nccs3)c(Br)cc12)C1CC1 [SB-742251],0%
5,Cc1ccccc1-n1cnc2c(N)ncnc21 [SKF-97510],0%
6,Clc1cc(Cl)cc(Nc2ccnc(Nc3cc(Cl)cc(Cl)c3)n2)c1 [GSK175726],0%
7,Cn1ccc2ncnc(Oc3ccc(Nc4nc5ccccc5[nH]4)cc3)c21,20%
8,CCCc1ccc(S(=O)(=O)NC2CCN(c3ccnc(Nc4ccc(F)cc4)n3)C2)cc1 (stereo not drawn) [GSK1379715],0%
9,COc1cc2nccc(Nc3ccc(NC(=O)c4ccc(C)cc4)c(O)c3)c2cc1OC.Cl [GW440132],0%
10,CCn1c(-c2ccccn2)nc2cnccc21 [SB-736398],0%
11,Cl.O=C(Nc1cccc(-c2nn3ncccc3c2-c2ccnc(Nc3cccnc3)n2)c1)c1c(F)cccc1F [GSK312879],31%
12,Cc1ccc(NC(=O)Nc2cccc(Cl)c2)cc1-c1ccc(C(=O)Nc2ccncc2)cc1 [GSK1398468],0%
13,O=C(Nc1ccc2c(c1)OCO2)NC1CCN(c2ccnc(Nc3ccc(F)cc3)n2)C1 (stereo not drawn) [GSK1379724],0%
14,COc1ccc(Nc2nccc(NCCNC(=O)Nc3ccccc3F)n2)cc1 [GSK1379901],0%
15,COc1ccc(Nc2nccc(-c3cccc(NC(=O)c4cc5cc(F)ccc5[nH]4)c3)n2)cc1 [GSK1229782],20%
16,Cc1cc(N2Cc3ccccc3C2)nc(Nc2ccc(S(=O)(=O)N3CCOCC3)cc2)n1.Cl [GSK1669917],0%
17,COc1ccc(CNC(=O)NC2CCN(c3ccnc(Nc4cc(OC)c(OC)c(OC)c4)n3)C2)cc1 (stereo not drawn) [GSK1379748],21%
18,Cc1ccc(-c2cc(-c3c[nH]nc3-c3ccccn3)ccn2)cc1 [GW684088],0%
